Experimental data taken from PubChem BioAssay (Tox21).
Records with an inconclusive call do not appear. Entries that show only a call come without a potency. Active and inactive are the calls of the source. Calls follow the shape of the dose curve; as a rule, active = well fitted cell-killing curve with a large enough effect in the repeat runs; inconclusive = weak or mixed curves, or effect the other way; inactive = flat fitted curve, though single readings scatter.

What was measured:
[1] = cAMP Responsive Elements (CRE) small molecule antagonists, cell-based qHTS assay: qHTS cell viability counter screen (AID 2060913); also: nearly all actives have a fitted effect of over 40% in size
Method in brief: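 HEK293T CRE-bla, 2,000 cells/well, 18 h preincubation; cpd in DMSO + NKH477 0.25 uM final, 3 h 37 C/5% CO2; LiveBLAzer 2 h RT, then CellTiter-Glo 30 min RT, luminescence.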

[2] = cAMP Responsive Elements (CRE) small molecule agonists, cell-based qHTS assay: qHTS cell viability counter screen (AID 2060914); also: nearly all actives have a fitted effect of over 50% in size
Method in brief: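 In the same wells as the reporter read, viability of CRE-bla HEK 293T cells was quantified by CellTiter-Glo luminescence after a 3 h compound exposure.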

Structure (SMILES)	Potency [1]	Potency [2]
OCCNCc1ccccc1	inactive	inactive
CC(C)c1cccc(C(C)C)c1NC(=O)NS(=O)(=O)c1cc(C(C)(C)O)co1	inactive	inactive
O=C1c2c(O)ccc(Nc3ccc(CCO)cc3)c2C(=O)c2c([N+](=O)[O-])ccc(O)c21	inactive	inactive
Brc1ccc(-c2ccccc2)cc1	inactive	inactive
Cc1cccc(N(C)C)c1	inactive	inactive
Fc1ccc(Br)cc1	inactive	inactive
CN(C)c1ccc(CCO)cc1	inactive	inactive
Cl[Si](Cl)(c1ccccc1)c1ccccc1	inactive	inactive
CCCCOCCCC	inactive	inactive
CCCCOCC(C)OCC(C)O (centres undefined)	inactive	inactive
O=Cc1c(Cl)cccc1Cl	inactive	inactive
FB(F)F	inactive	inactive
